From PubChem
Compounds with a hit are over-represented: about 5.7% of the library has one in this group of screens.
DRD3 agonist – agonists of human D3 dopamine receptor | D3R DiscoveRx beta-arrestin cells, luminescence, 90 min | max activation, % | actives 0.58% (n = 410,000); in the data active = max activation above about 30%; also: 0% is about no effect
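Cells at 1500/well, incubated overnight, then treated with pinned compounds (dopamine as control) for 90 min at 37 degrees C. DiscoveRx reagent added for 30 - 60 minutes at room temperature; luminescence read.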
HEK293 tox – cytotoxicity in counter-screen for GLP-1R inverse agonists; actives 0.13% (n = 410,000); Potency, µM (highest dose often 38.3 µM), for the others: at the top dose activity change, negative = inhibition, most hits filed as inhibitors; HEK293 cAMP-luciferase reporter cells, luminescence, 24 h; AID 624418;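 also: loss of luciferase light is scored as toxicity; potency is read from the fitted curve at half-maximal effect; % is scaled to controls: 0 for no effect and ±100 for the full control effect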
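To flag toxic compounds, the library was rerun on cells for 24 hr at 37 deg C and 5% CO2. Viability-linked luminescence was captured 12 min after adding luciferase detection reagent.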
ClpP mod – qHTS Assay for Activators of ClpP. actives 1.9% (n = 340,000). ATP-dependent Clp protease proteolytic subunit (Bacillus subtilis (strain 168)), P80244. AID 651965, 2013. Potency, µM (highest dose often 57.5 µM), for the others: at the highest dose activity change, negative = active. purified B. subtilis ClpP, FRET peptide cleavage, 20 min; active = well fitted falling curve with a large enough effect; inconclusive = small, poorly fitted or top-dose-only effect; inactive = no such curve, though single readings can be large or run the other way; also: potency is read from the fitted curve at half-maximal effect; the source files actives as falling curves though it sought activators and does not explain the sign; nearly all actives have a fitted effect of over 65% in size
Target sequence (P80244 whole entry, looked up): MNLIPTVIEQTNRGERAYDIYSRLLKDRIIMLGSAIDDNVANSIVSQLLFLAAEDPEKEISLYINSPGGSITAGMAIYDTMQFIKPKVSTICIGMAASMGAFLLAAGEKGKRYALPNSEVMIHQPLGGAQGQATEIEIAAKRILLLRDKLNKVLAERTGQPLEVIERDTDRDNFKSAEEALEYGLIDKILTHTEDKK
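Purified B. subtilis ClpP, 10 microg/mL final in Tris/HCl pH8 with KCl, BSA, glycerol and Tween-20, cleaved an Abz/nitrotyrosine-quenched decapeptide. Fluorescence (ex 320, em 430) was read at 0 and 20 min at room temperature. Delta was normalized to 5.8 microM ADEP and DMSO/no-enzyme controls.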
GLP1R ag – agonists of human GLP-1 receptor | actives 0.007% (n = 380,000) | P43220 | Potency, µM (top dose mostly 45.6 µM), for the others: at the highest dose activation, most hits filed as activators | HEK293 GLP-1R CRE-luciferase, luminescence, 4-6 h; cells express a hypersensitive GLP-1R form; also: potency is read from the fitted curve at half-maximal effect; % of control where 0% means no effect
Target sequence (P43220 whole entry, looked up): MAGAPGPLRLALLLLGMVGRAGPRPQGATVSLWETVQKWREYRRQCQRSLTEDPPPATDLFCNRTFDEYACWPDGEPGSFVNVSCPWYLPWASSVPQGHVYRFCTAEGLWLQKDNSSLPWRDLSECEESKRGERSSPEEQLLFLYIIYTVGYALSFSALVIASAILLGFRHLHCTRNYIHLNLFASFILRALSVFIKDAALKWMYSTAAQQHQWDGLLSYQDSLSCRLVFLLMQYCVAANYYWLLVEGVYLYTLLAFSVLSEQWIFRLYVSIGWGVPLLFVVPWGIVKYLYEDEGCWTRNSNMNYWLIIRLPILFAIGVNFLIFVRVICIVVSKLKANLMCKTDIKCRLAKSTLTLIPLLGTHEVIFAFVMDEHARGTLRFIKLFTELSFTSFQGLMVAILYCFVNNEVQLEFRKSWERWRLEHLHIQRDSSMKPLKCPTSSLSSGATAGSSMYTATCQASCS
D3 antag – D3 dopamine receptor (human) antagonism; max response, negative = inhibition, %; D3R cells, DiscoveRx beta-arrestin luminescence, antagonist mode; stronger effect = lower value; actives 2.5% (n = 360,000); AID 652054; P35462; in the data active = max response below about -50%; inconclusive = no clear call, values can overlap the other calls; also: % is scaled to controls: 0 for no effect and ±100 for the full control effect
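Cells plated overnight at 1500 cells/well, then exposed to library compounds with dopamine controls for 90 minutes at 37 degrees C. DiscoveRx reagent added for 30–60 minutes at room temperature; luminescence read, quantitative HTS format.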
GLP-1R inv ag – GLP-1 receptor (human) inverse agonism. HEK293 GLP-1R CRE-luciferase, luminescence, 24 h; GLP-1R form is constitutively active. actives 1.6% (n = 410,000). AID 624417. Potency, µM (titrated, usually from 38.3 µM), for inactives: top-dose activity change, negative = inhibition, most hits filed as inhibitors. P43220; also: potency is read from the fitted curve at half-maximal effect; % is scaled to controls: 0 for no effect and ±100 for the full control effect; nearly all actives have a fitted effect of over 55% in size
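Assay principle: reduced luminescence from a cAMP-responsive reporter in HEK293 cells co-expressing a constitutively active GLP-1R. Conditions: 24 hr compound incubation, 37 deg C, 5% CO2.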
Starred values were filed as active, the others as inactive; i = inactive; ? = inconclusive; · = no result given; ! = a repeat was not active; [ ] = another dose, or the depositor's remark. Unless noted, calls follow the shape of the dose curve; as a rule, active = well fitted curve in the direction sought with a large enough effect; inconclusive = small, poorly fitted or top-dose-only effect, or another doubt; inactive = no such curve, though single readings can be large; an effect the other way counts as inactive or inconclusive.

SMILES	DRD3 agonist	HEK293 tox	ClpP mod	GLP1R ag	D3 antag	GLP-1R inv ag
Cc1c(NS(=O)(=O)c2ccccc2)cc(C(C)C)c(O)c1S(=O)(=O)c1ccc(Cl)cc1	-5	-6%	1%	-6%	·	?
CN(c1ccccc1)S(=O)(=O)c1cccc(NC(=O)COc2cccc([N+](=O)[O-])c2)c1	-2	-7%	-3%	-1%	17	10µM*
Cc1ccc2[nH]c3c(c2c1)CN(C(=O)CN1CCN(Cc2ccc4c(c2)OCO4)CC1)CC3	5	-18%	0%	-3%	22	3.5µM*
COc1ccccc1N(C)S(=O)(=O)c1ccc(Cl)c(C(=O)N2CCC2)c1	2	4%	18µM*	3%	0	-10%
C[C@H](NC(=O)c1ncn2c1C(=O)NC[C@H]2C)C(=O)OC(C)(C)C	1	-5%	-1%	-3%	-7	13%
CCN(CC)S(=O)(=O)c1ccc2c(c1)N(CC(=O)Nc1ccc(F)cc1F)C(=O)C1CCCN21 (stereo not drawn)	2	5%	3%	·	·	21%
O=C(c1ccccc1)c1ccccc1C(=O)N1CCCC1	-3	2%	-2%	11%	-50*	16%
Oc1ccc(F)cc1-c1cc(-c2ccc3c(c2)OCCO3)n[nH]1	-4	-15%	-10%	-7%	-53*	?
CCO[C@H]1OC(C(=O)N2CCCCCCC2)=C[C@@H](c2ccccc2)[C@@H]1CCCO	7	3%	3%	7%	6	-26%
CCc1nn2c(=O)cc(COC(=O)CNC(=O)COc3ccc(C)cc3)nc2s1	-17	6%	-2%	·	·	4%
O=C(Nc1ccc(F)cc1)c1ncn(-c2ccccc2)n1	-13	0%	-2%	·	·	-18%
O=C(Nc1ccccc1F)c1ccc2c(Cl)c3c(nc2c1)CCC3	-6	-23%	-1%	-2%	·	?
COc1ccc2cc3cc(C(=O)NCc4ccccc4OC)oc3nc2c1	-12	2%	4%	0%	·	8%
COc1ccc(C(NC(=O)C(C)C)c2c(O)ccc3ccccc23)cc1OC (stereo not drawn)	-4	2%[1.53 µM]	28µM*	-2%	-12	?
COc1ccccc1N(C)S(=O)(=O)c1ccc(C(=O)NNC(=O)c2ccccc2O)cc1	11	-5%	1%	-11%	1	?
Cn1nc(-c2ccccn2)nc2c(=O)n(C)c(=O)nc1-2	-18	?	0%	-8%	-69*	3.2µM*
CC(C)C[C@@H]1Cc2[nH][nH]c(=O)c2[C@H](C(C)C)O1	-2	1%	-3%	2%	5	?
COc1ccc(N2CCN(C(=O)COC(=O)CC(NC(N)=O)c3ccc(Cl)cc3)CC2)cc1 (stereo not drawn)	0	8%	-4%	0%	5	-9%
COc1ccccc1C(=O)NC1(C(F)(F)F)C(=O)NC(C)=C1C#N (stereo not drawn)	3	26%	-2%	-9%	·	1%
Cn1c(NN)nc2sc3c(c2c1=O)CC(C)(C)OC3	1	-16%	0%	6%	43	-3%
CC1CCN(c2ccc(NC(=O)Cc3ccccc3)cc2)CC1	-23	-12%	·	-10%	-8	8%
CCOC1=C2[C@@H](CN(S(=O)(=O)c3ccccc3C)[C@H]2c2ccc(Cl)cc2)[C@H]2C(=O)NC(=O)[C@H]2C1	-1	-14%	0%	-1%	-72*	-2%
COc1ccc(S(=O)(=O)N(CC(=O)Nc2ccccc2Cl)Cc2ccccc2)cc1	-3	3%	-1%	4%	·	?
CC(C)COc1ccc(C(=O)Nc2sc3c(c2C(=O)O)CC(C)(C)OC3)cc1	1	-23%	·	1%	-20	11µM*
CN(c1ccc(C(=O)Nc2ccc3c(c2)n(C)c(=O)n3C)cc1)S(C)(=O)=O	-6	-3%	25µM*	7%	-11	13%
SMILES	DRD3 agonist	HEK293 tox	ClpP mod	GLP1R ag	D3 antag	GLP-1R inv ag
COC(=O)c1c(NC(=S)NN2CCN(C)CC2)sc2c1CCC(C)C2 (stereo not drawn)	0	?	·	15%	?	10µM*
COc1ccc(C2=NN(c3ccc(C=O)cc3)C(c3ccccc3)C2)cc1 (stereo not drawn)	4	408%	·	8%	-6	10µM*
Oc1c(CN2CCOCC2)cc(COCc2ccccc2)c2cccnc12	-23	?	2%	5%	-67*	?
CN(C)CCCn1c(=O)n(Cc2ccco2)c(=O)c2c3c(sc21)CCCCC3	-22	-4%	·	16%	-16	4.5µM*
CCCCCCCCCCCCCCCC(=O)O[C@H]1[C@@H](O)[C@@H](O)[C@@H]([C@H](NC(=O)[C@@H]2C[C@@H](CCC)CN2C)[C@H](C)Cl)O[C@@H]1SC	·	·	·	-1%	·	·
Cc1ccccc1NC(=O)c1ccc(CN2CCC(Cc3ccccc3)CC2)cc1	-19	7%	1%	1%	-64*	?
Cc1ccc(-n2cnnn2)cc1S(N)(=O)=O	0	-9%	2%	·	·	2%
O=C(C1CCN(c2ncnc3c2nc2n3CCCCC2)CC1)N1CCN(c2ccc(F)cc2)CC1	48*!	-23%	-2%	-3%	0	?
O=C(CN1CCN(c2ccccc2Cl)CC1)NC1CCCc2ccccc21 (stereo not drawn)	-20	1%	-1%	3%	?	10µM*
COc1cccc(-c2csc(N3CCN(C(=O)Nc4ccccc4Cl)CC3)n2)c1	0	-9%	-3%	-2%	13	?
COc1cccc(NC(=S)N(CCCN2CCCC(C)C2)Cc2cccs2)c1 (stereo not drawn)	-11	-2%[7.66 µM]	-19%	-9%	-80*	-14%[7.66 µM]
COc1ccccc1NC(=O)c1nnn(Cc2ccccc2)c1NC(C)=O	-6	-10%	1%	-4%	-70*	-4%
CCC1CCCCN1c1nc(-c2cccc(OC)c2O)nc2ccccc12 (stereo not drawn)	31*	-23%	-4%	4%	28	?
O=C(CSc1nc(=O)n(Cc2ccncc2)c2c1CCC2)Nc1ccc(F)cc1F	0	-7%	0%	·	·	2%
CCCN1CNc2c(c(=O)[nH]c(=S)n2CCc2cc(Cl)cc(Cl)c2)C1	·	·	-1%	·	·	·
O=C(NC1CCCCCC1)c1cc2ccccc2oc1=O	-2	-13%	·	19%	-8	?
COc1ccc(NC(=O)NCCCN2CCN(c3ccccc3F)CC2)cc1	34*	?	·	2%	?	-14%
CC(C)(C)C1CCc2c(sc(NC(=O)CSc3ncn[nH]3)c2C#N)C1 (stereo not drawn)	36*	-14%	0%	?	21	20%
Cc1cccc(/C=c2\s/c(=C\C(=O)C(C)(C)C)[nH]c2=O)c1	-5	?	-1%	1%	-8	8.9µM*
COc1cc(C#Cc2c(-c3cncn3C)n(C)c3ccc(-c4ccc(OC)c(OC)c4)cc23)cc(OC)c1	70*	22%	4%	15%	105	45%
Cc1ccc(C)c(N2CCN(C(=O)c3cccn3-c3nnc(N4CCCCC4)s3)CC2)c1	-4	2%	-4%	·	·	?
